Unmarked numbers belong to inactive results. A call without a number means that no potency is given here. Calls of active or inactive are those of the source. The call rests on the fitted dose curve; in most records, active means well fitted activation curve with a large enough effect in the repeat runs; inconclusive means weak or mixed curves; inactive means flat fitted curve, though single readings scatter.

The nature of the assay: A CellTox Green Cytotoxicity Assay to monitor cytotoxicity in HEK293 cells - 0 hour (AID 1224869). Further: nearly all actives have a fitted effect of over 50% in size. The note with it: CellTox Green fluorescence; series mostly up to 76.8 µM. The text has this:
National Center for Advancing Translational Sciences [NCATS]
NIH Chemical Genomics Center [NCGC]
U.S. Environmental Protection Agency [EPA]
National Institutes of Environmental Health Sciences [NIEHS]
National Toxicology Program [NTP]
Cell-based models are critical for drug discovery. Determining the natural cytotoxic effects resulting from test compounds is an essential research activity. A CellTox Green Cytotoxicity Assay to monitor cytotoxicity in real time of continues cell culture during 40 hours of the compound treatment was used to screen Tox21 10K library compounds in Hek293 cells. CellTox Green Cytotoxicity Assay is a nonlytic, homogeneous, biofluorescent method to measure cytotoxicity in cell culture after experimental manipulation. The assay system uses a proprietary asymmetric cyanine dye that is excluded from viable cells but preferentially stains the dead cell's DNA. […] Viable cells produce no appreciable increases in fluorescence. Therefore, the fluorescence signal produced by the binding interaction with dead cell DNA is proportional to cytotoxicity.
The mixture of Hek293 cell suspension and reagents were dispensed at 600cells/6 ul/well in 1536-well tissue culture treated black solid bottom plates using a Multidrop dispenser. After the assay plates were incubated at a 37 C/5% CO2 incubator for 5 hours, 23 nL of compounds dissolved in DMSO, positive and negative controls was transferred to the assay plate by a pintool work station. The plates were incubated at 37 C for 40 hours. The fluorescence intensity were measured at 0h, 8h, 16h, 24h, 32h and 40h time points using ViewLux plate reader during compound treatment.
Consider `CC1=CCC2C(C1)C2(C)C` (stereo not given), for which the Potency result was “inactive”.

Turning to `[O-][N+](=Nc1ccccc1)c1ccccc1`, the Potency entry was “inactive”.

Turning to `CCCCC1CCCCC(=O)O1` (stereo not given), the Potency entry is “inactive”.

Regarding `CC1CCN(CCCC(=O)c2ccc(F)cc2)CC1`, the Potency entry was “inactive”.

For `C#CC(O)C(CC)CCCC` (stereo not given), the Potency entry is “inactive”.

As for `CSc1ccc(C=O)cc1`, the Potency result was “inactive”.

In the case of `O=C(O)/C=C/c1ccc(/C=C/C(=O)O)cc1`, the Potency result is “inactive”.

Consider `Oc1cc(O)c2c(c1)O[C@H](c1ccc(O)c(O)c1)[C@H](O)C2`, for which the Potency entry is “inactive”.

Regarding `CCC(=O)c1cccc(Cl)c1`, the Potency result was “inactive”.

For the molecule `CCCCCCCCCCCCCCC`, the Potency result was “inactive”.

As to `CO`, the Potency entry was “inactive”.

In the case of `NC(N)=NS(=O)(=O)c1ccc(N)cc1`, the Potency entry was “inactive”.

Consider `N#CCN(CC#N)CCN(CC#N)CC#N`, for which the Potency result was “inactive”.

For `CC(O)CN(CCCN(C)C)CCCN(C)C` (stereo not given), the Potency entry is “inactive”.

Turning to `CCn1cc(C(=O)O)c(=O)c2cc(F)c(N3CCN(C)CC3)cc21`, the cytotoxicity is -2.39% [at 15.8 µM].

As to `C=C(C)C(=O)OCCCCCCCCCCCCCCCCCC`, the cytotoxicity is 2.77% [at 15.8 µM].

Take `CCC(=O)/C=C/c1ccc(OC)cc1`: the Potency result is “inactive”.

As for `Oc1ccc2c(c1)OC[C@@H](N1CCC(O)(c3ccc(F)cc3)CC1)[C@H]2O`, the Potency entry was “inactive”.

For the molecule `CC(=O)O[C@H](CC(=O)[O-])C[N+](C)(C)C`, the Potency result is “inactive”.

As for `C[N+](C)(C)CC[N+]1(C)Cc2c(Cl)c(Cl)c(Cl)c(Cl)c2C1`, the Potency entry was “inactive”.

Regarding `CCC(C)OC(=O)N1CCCCC1CCO` (stereo not given), the Potency entry is “inactive”.

For the molecule `N[C@@H](CS)C(=O)O`, the Potency entry was “inactive”.

In the case of `O=S(=O)(O)c1ccccc1O`, the Potency result is “inactive”.

With `COCCOC(=O)CC#N`, the Potency result was “inactive”.

Consider `CCCCCC[C@@H](CCC)C(=O)O`, for which the Potency entry was “inactive”.

On to `CCCCCCOC(=O)c1ccccc1O`, for which the Potency result is “inactive”.

Regarding `C[C@H]1O[C@@H](n2cc(F)c(=O)[nH]c2=O)[C@H](O)[C@@H]1O`, the Potency entry was “inactive”.

`COc1nc(C)nc(N)n1`: the Potency result was “inactive”.

For `CCCCCCCCC=O`, the Potency result is “inactive”.

In the case of `O=C(O)c1ccccc1S`, the Potency entry is “inactive”.

Consider `CC(C)c1cccc(O)c1`, for which the Potency entry is “inactive”.

Regarding `Nc1ncnc2c1ncn2Cc1c(F)cccc1Cl`, the Potency result was “inactive”.

With `COc1ccc(N=[N+]([O-])c2ccc(OC)cc2)cc1`, the Potency entry was “inactive”.

With `CCCC=O`, the Potency result is “inactive”.

Consider `CCC(=O)Nc1cccc(N)c1`, for which the Potency entry is “inactive”.

In the case of `C#CC(O)CCCCC` (stereo not given), the Potency result is “inactive”.

As to `CC(C)[N+](C)(C)CC(O)COc1cccc2ccccc12` (stereo not given), the Potency entry is “inactive”.

With `CCn1c(=O)c2c(nc(/C=C/c3ccc(OC)c(OC)c3)n2C)n(CC)c1=O`, the Potency result was “inactive”.

On to `O=S(=O)(c1cccc2cnccc12)N1CCCNCC1`, for which the Potency entry was “inactive”.

With `CCCOCC(C)OCC(C)O` (stereo not given), the Potency entry is “inactive”.
